Experimental data taken from PubChem BioAssay (NCI).
The panel holds about 83,000 compounds, 20% with a hit somewhere; the sample as a whole holds those more often.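 Each cell line was grown in a 96-well plate and treated with one concentration of compound for 48 hours. Values below 10 were considered active.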 Active and inactive are the calls of the source.

Tests used:
Assay in all cases: NCI-60 one-dose screen, 48 h (100 = growth as untreated, 0 = no growth, -100 = all killed)
Details in all cases: 10 µM unless noted
NCI-H23 lung = system: NCI-H23 lung
NCI-H322M lung = system: NCI-H322M lung
HOP-62 NSCLC = system: HOP-62 NSCLC
NCI-H460 lung = system: NCI-H460 lung
HOP-92 NSCLC = system: HOP-92 NSCLC
NCI-H522 lung = system: NCI-H522 lung
A549/ATCC NSCLC = system: A549/ATCC NSCLC
786-0 renal = system: 786-0 renal
COLO 205 colon = system: COLO 205 colon
NCI-H226 lung = system: NCI-H226 lung

Measured: growth

Cc1ccc(-c2nc([P+](c3ccccc3)(c3ccccc3)c3ccccc3)c(S(=O)(=O)c3ccc(C)cc3)o2)cc1
active: NCI-H460 lung 4.75% | HOP-92 NSCLC -7.71% | NCI-H522 lung 4.04% | 786-0 renal -18.7% | COLO 205 colon -38.1%
inactive: NCI-H23 lung 15% | NCI-H322M lung 57.2% | HOP-62 NSCLC 17.7% | A549/ATCC NSCLC 27.5%

O=C(O)c1ccc(-n2cc(/C=N/Nc3ccccc3)c(-c3ccc(F)cc3F)n2)cc1
inactive: NCI-H23 lung 71.5% | NCI-H322M lung 62.1% | HOP-62 NSCLC 40.2% | NCI-H460 lung 55.3% | HOP-92 NSCLC 83.5% | NCI-H522 lung 26.6% | A549/ATCC NSCLC 60% | 786-0 renal 71.5% | COLO 205 colon 108%

O=C1/C(=C/c2ccc([N+](=O)[O-])cc2)COc2ccc(O)cc21
inactive: NCI-H23 lung 96.6% | NCI-H322M lung 91.9% | HOP-62 NSCLC 104% | NCI-H460 lung 97.9% | HOP-92 NSCLC 110% | NCI-H522 lung 62.2% | A549/ATCC NSCLC 97.1% | 786-0 renal 81.9% | COLO 205 colon 92.9%

Cc1cc(C(=O)O)c(C)n1-c1cccc(C(=O)O)c1
inactive: NCI-H23 lung 78.7% | NCI-H322M lung 94% | HOP-62 NSCLC 96.7% | NCI-H460 lung 35.1% | HOP-92 NSCLC 90.5% | NCI-H522 lung 46% | A549/ATCC NSCLC 71.4% | 786-0 renal 106% | COLO 205 colon 92.5%

O=C1Nc2ccccc2/C1=C/c1cccn1CCCCn1c2ccccc2c(=O)c2ccccc21
inactive: NCI-H23 lung 77.4% | NCI-H322M lung 101% | NCI-H460 lung 93.7% | HOP-92 NSCLC 59.5% | NCI-H522 lung 68.4% | A549/ATCC NSCLC 86.3% | 786-0 renal 97% | COLO 205 colon 69.8%

COc1ccc(-c2cc(-c3cc(OC)c(OC)c(OC)c3)c(C#N)c(=O)n2CCCCC(=O)NO)cc1
inactive: NCI-H23 lung 67.4% | NCI-H322M lung 75.1% | HOP-62 NSCLC 65% | NCI-H460 lung 55.3% | HOP-92 NSCLC 51.9% | NCI-H522 lung 54.6% | A549/ATCC NSCLC 71.9% | 786-0 renal 83.7% | COLO 205 colon 84.3%

O=c1c2cccc3c(N4CCCC4)ccc(c32)c2nc3ccccc3n12
inactive: NCI-H23 lung 68.2% | NCI-H322M lung 95.1% | HOP-62 NSCLC 66.1% | NCI-H460 lung 16.1% | HOP-92 NSCLC 40.7% | NCI-H522 lung 71.2% | A549/ATCC NSCLC 35.6% | 786-0 renal 88.3% | COLO 205 colon 63.6%

O=C1C(=O)N(Cc2ccc(-c3ccccc3)cc2)c2ccc(OC(F)(F)F)cc21
inactive: NCI-H23 lung 41.4% | NCI-H322M lung 102% | HOP-62 NSCLC 37.5% | NCI-H460 lung 83.3% | HOP-92 NSCLC 60.8% | NCI-H522 lung 31.1% | A549/ATCC NSCLC 92.9% | 786-0 renal 41.6% | COLO 205 colon 82.7%

CC1OC(n2c3ccccc3c3c4c(c5c6ccccc6[nH]c5c32)C(=O)N(CCN2CCCC2)C4=O)CC(O)C1O (configuration not stated)
inactive: NCI-H23 lung 41% | NCI-H322M lung 58.2% | HOP-92 NSCLC 86.6% | NCI-H522 lung 24.5% | A549/ATCC NSCLC 15.3% | 786-0 renal 18% | COLO 205 colon 24.8%
active: NCI-H460 lung -61.3%

CC(C)=CCC[C@](C)(O)[C@H]1CC[C@]2(C)[C@@H]1CC[C@@H]1[C@@]3(C)C/C(=C/c4ccco4)C(=O)C(C)(C)[C@@H]3CC[C@]12C
inactive: NCI-H23 lung 101% | NCI-H322M lung 103% | HOP-62 NSCLC 102% | NCI-H460 lung 106% | HOP-92 NSCLC 98.2% | NCI-H522 lung 102% | A549/ATCC NSCLC 107% | 786-0 renal 99.6% | COLO 205 colon 110%

CC(=O)c1c(C)nc2ccccc2c1/C=C/c1ccc(F)cc1
inactive: NCI-H23 lung 81.7% | NCI-H226 lung 77.2% | NCI-H322M lung 96.8% | NCI-H460 lung 91.5% | HOP-92 NSCLC 75.6% | NCI-H522 lung 69.2% | A549/ATCC NSCLC 83.8% | 786-0 renal 89.4% | COLO 205 colon 104%

CCCCNC(=O)Oc1ccc(/C(=C(/C)Cc2ccc(OC)cc2)c2ccc(OCCN(CC)CC)cc2)cc1
inactive: NCI-H23 lung 97% | NCI-H322M lung 84.9% | HOP-62 NSCLC 91.5% | NCI-H460 lung 53.3% | HOP-92 NSCLC 52.6% | NCI-H522 lung 85.3% | A549/ATCC NSCLC 61.2% | 786-0 renal 69% | COLO 205 colon 46.8%

Oc1ccc(Cl)cc1/C=N\NC(=S)N/N=C/c1cc(Cl)ccc1O
active: NCI-H522 lung -7.22%
inactive: NCI-H23 lung 50% | NCI-H322M lung 34.4% | HOP-62 NSCLC 51.2% | NCI-H460 lung 14.7% | HOP-92 NSCLC 40.1% | A549/ATCC NSCLC 37.4% | 786-0 renal 21.4% | COLO 205 colon 41.5%

COC(=O)CC[C@@H]1O[C@@H](c2cccc(C(F)(F)F)c2)[C@@H](O)[C@H]1O
inactive: NCI-H23 lung 94.2% | NCI-H322M lung 103% | HOP-62 NSCLC 103% | NCI-H460 lung 102% | HOP-92 NSCLC 84.3% | NCI-H522 lung 98.6% | A549/ATCC NSCLC 107% | 786-0 renal 103% | COLO 205 colon 108%

O=C(CN1CCCCC1)Nc1nc(-c2cc3ccccc3oc2=O)cs1
inactive: NCI-H23 lung 109% | NCI-H322M lung 93.9% | HOP-62 NSCLC 96.2% | NCI-H460 lung 103% | HOP-92 NSCLC 98.7% | NCI-H522 lung 93.6% | A549/ATCC NSCLC 102% | 786-0 renal 95.4% | COLO 205 colon 116%

O=[N+]([O-])c1cccc(-c2nc3cc4nc5ccccc5[nH]c4cc3n2)c1
inactive: NCI-H23 lung 90.1% | NCI-H322M lung 97.7% | NCI-H460 lung 112% | HOP-92 NSCLC 113% | NCI-H522 lung 92.6% | A549/ATCC NSCLC 92.6% | 786-0 renal 91.9% | COLO 205 colon 114%

Cn1c(=O)c2nc(/C=C/c3ccccc3)c(=O)[nH]c2n(C)c1=S
inactive: NCI-H226 lung 101% | NCI-H322M lung 99.7% | HOP-62 NSCLC 100% | NCI-H460 lung 103% | HOP-92 NSCLC 98.1% | NCI-H522 lung 102% | A549/ATCC NSCLC 107% | 786-0 renal 99.8% | COLO 205 colon 121%

c1ccc(Cn2cc3c(c2)-c2oncc2CC3)cc1
inactive: NCI-H226 lung 53% | NCI-H322M lung 60.4% | HOP-62 NSCLC 21.1% | NCI-H522 lung 21.3% | A549/ATCC NSCLC 23.2% | 786-0 renal 37.1% | COLO 205 colon 15.9%
active: NCI-H460 lung 8.32%

CCSC(SCC)c1ccc(Cl)cc1
inactive: NCI-H226 lung 102% | NCI-H322M lung 123% | HOP-62 NSCLC 98.5% | NCI-H460 lung 103% | HOP-92 NSCLC 101% | NCI-H522 lung 107% | A549/ATCC NSCLC 102% | 786-0 renal 110% | COLO 205 colon 117%
